# Test results from the supplement of paper PMC4022240.
# ± gives the standard deviation.
# T1: HaloTag-ATRX ADD domain (163-292)
# T1 chain: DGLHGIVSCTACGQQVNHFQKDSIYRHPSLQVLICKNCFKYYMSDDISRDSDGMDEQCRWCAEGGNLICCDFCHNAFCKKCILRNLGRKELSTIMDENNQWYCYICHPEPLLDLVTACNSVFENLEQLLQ
# What was measured:
# Test in all cases: peptide microarray binding signal (635 nm), min-max normalized on array (fraction of array maximum); higher = stronger binding
# Settings in all cases: peptide region: H2B 17-29
# [1] = molecular target: T1, HaloTag-ATRX ADD domain (163-292)
# Procedure: (§1)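 Histone 13-mer peptides were synthesized as cellulose conjugates with a C-terminal 20-atom PEG linker and printed in triplicate on nitrocellulose. The sequence given is the unmodified backbone; PTMs (Kme1/2/3, Kac, Sph/Tph, Rme/Rme2a/Rme2s, Rcit) are listed in the label and the 'peptide modifications' condition. Slides were probed at 4 °C for 1 h with biotin-labelled (HQ)5-HaloTag reader fusions (ATRX-ADD, ING2-PHD) then streptavidin-Alexa647, or with rabbit histone antibodies then anti-rabbit Alexa647. The mean 635 nm signal of the triplicate spots was scaled 0-1 between the lowest and highest values on each array.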
# [2] = molecular target: HaloTag-ING2 PHD (mouse Ing2 200-280)
# Procedure: as §1
# [3] = molecular target: anti-H3K4me3 antibody ab8580
# Procedure: as §1
# [4] = molecular target: anti-H3K9me3 antibody ab8898
# Procedure: as §1
# [5] = peptide modifications: H2BK20ac H2BK23ac, binder concentration: 50 nM
# [6] = peptide modifications: H2BK20ac H2BK23ac, binder concentration: 500 nM
# [7] = peptide modifications: H2BK20ac H2BK23ac, binder concentration: 10 nM
# [8] = peptide modifications: H2BK20ac H2BK23ac, binder concentration: 100 nM
# [9] = peptide modifications: H2BK20ac H2BK23ac, binder concentration: 1:2,000 dilution
# [10] = peptide modifications: H2BK20ac H2BK23ac, binder concentration: 1:10,000 dilution
# [11] = peptide modifications: H2BK20ac H2BK24ac H2BK28ac, binder concentration: 1:2,000 dilution
# [12] = peptide modifications: H2BK20ac H2BK24ac H2BK28ac, binder concentration: 1:10,000 dilution
# [13] = peptide modifications: H2BK20ac H2BK24ac H2BK27ac H2BK28ac, binder concentration: 1:2,000 dilution
# [14] = peptide modifications: H2BK20ac H2BK24ac H2BK27ac H2BK28ac, binder concentration: 1:10,000 dilution
# [15] = peptide modifications: H2BK23ac H2BK24ac, binder concentration: 1:2,000 dilution
# [16] = peptide modifications: H2BK23ac H2BK24ac, binder concentration: 1:10,000 dilution
# [17] = peptide modifications: H2BK20ac H2BK28ac, binder concentration: 1:2,000 dilution
# [18] = peptide modifications: H2BK20ac H2BK28ac, binder concentration: 1:10,000 dilution
# [19] = peptide modifications: H2BK20ac, binder concentration: 1:2,000 dilution
# [20] = peptide modifications: H2BK20ac, binder concentration: 1:10,000 dilution
# [21] = binder concentration: 1:2,000 dilution
# [22] = binder concentration: 1:10,000 dilution
# [23] = peptide modifications: H2BK23ac H2BK24ac H2BK28ac, binder concentration: 1:2,000 dilution
# [24] = peptide modifications: H2BK23ac H2BK24ac H2BK28ac, binder concentration: 1:10,000 dilution
# [25] = peptide modifications: H2BK20ac H2BK23ac H2BK27ac, binder concentration: 1:2,000 dilution
# [26] = peptide modifications: H2BK20ac H2BK23ac H2BK27ac, binder concentration: 1:10,000 dilution
binder,measurement,setting,value
AVTKAQKKDGKKR [H2B 17-29 A V T Kac A Q K Kac D G K K R],peptide microarray binding signal,[1]; [5],0.00342 ± 3.7e-05
same,peptide microarray binding signal,[1]; [6],0.00562 ± 0.00013
same,peptide microarray binding signal,[2]; [7],0.00651 ± 0.00014
same,peptide microarray binding signal,[2]; [8],0.00468 ± 0.0004
same,peptide microarray binding signal,[3]; [9],0.00213 ± 0.0003
same,peptide microarray binding signal,[3]; [10],0.000685 ± 1.5e-05
same,peptide microarray binding signal,[4]; [9],0.000544 ± 1.7e-05
same,peptide microarray binding signal,[4]; [10],0.000865 ± 9e-06
AVTKAQKKDGKKR [H2B 17-29 A V T Kac A Q K Kac D G K Kac R],peptide microarray binding signal,"[1]; peptide modifications: H2BK20ac H2BK24ac H2BK28ac, binder concentration: 50 nM",0.00815 ± 0.00023
same,peptide microarray binding signal,"[1]; peptide modifications: H2BK20ac H2BK24ac H2BK28ac, binder concentration: 500 nM",0.00795 ± 0.00026
same,peptide microarray binding signal,"[2]; peptide modifications: H2BK20ac H2BK24ac H2BK28ac, binder concentration: 10 nM",0.00853 ± 0.00032
same,peptide microarray binding signal,"[2]; peptide modifications: H2BK20ac H2BK24ac H2BK28ac, binder concentration: 100 nM",0.0068 ± 0.00034
same,peptide microarray binding signal,[3]; [11],0.00196 ± 0.00041
same,peptide microarray binding signal,[3]; [12],0.002054 ± 1.9e-05
same,peptide microarray binding signal,[4]; [11],0.0013 ± 0.00012
same,peptide microarray binding signal,[4]; [12],0.001614 ± 1.6e-05
AVTKAQKKDGKKR [H2B 17-29 A V T Kac A Q K Kac D G Kac Kac R],peptide microarray binding signal,"[1]; peptide modifications: H2BK20ac H2BK24ac H2BK27ac H2BK28ac, binder concentration: 50 nM",0.00276 ± 5.2e-05
same,peptide microarray binding signal,"[1]; peptide modifications: H2BK20ac H2BK24ac H2BK27ac H2BK28ac, binder concentration: 500 nM",0.00419 ± 0.00026
same,peptide microarray binding signal,"[2]; peptide modifications: H2BK20ac H2BK24ac H2BK27ac H2BK28ac, binder concentration: 10 nM",0.00436 ± 0.00021
same,peptide microarray binding signal,"[2]; peptide modifications: H2BK20ac H2BK24ac H2BK27ac H2BK28ac, binder concentration: 100 nM",0.00489 ± 0.00035
same,peptide microarray binding signal,[3]; [13],0.000472 ± 1.7e-05
same,peptide microarray binding signal,[3]; [14],0.000856 ± 8.9e-06
same,peptide microarray binding signal,[4]; [13],0.000468 ± 1.8e-05
same,peptide microarray binding signal,[4]; [14],0.000692 ± 7.3e-06
AVTKAQKKDGKKR [H2B 17-29 A V T K A Q Kac Kac D G K K R],peptide microarray binding signal,"[1]; peptide modifications: H2BK23ac H2BK24ac, binder concentration: 50 nM",0.00605 ± 0.00096
same,peptide microarray binding signal,"[1]; peptide modifications: H2BK23ac H2BK24ac, binder concentration: 500 nM",0.00486 ± 0.0017
same,peptide microarray binding signal,"[2]; peptide modifications: H2BK23ac H2BK24ac, binder concentration: 10 nM",0.00543 ± 0.00017
same,peptide microarray binding signal,"[2]; peptide modifications: H2BK23ac H2BK24ac, binder concentration: 100 nM",0.00347 ± 0.00023
same,peptide microarray binding signal,[3]; [15],0.000566 ± 8.2e-05
same,peptide microarray binding signal,[3]; [16],0.00257 ± 0.00026
same,peptide microarray binding signal,[4]; [15],0.000951 ± 7.5e-05
same,peptide microarray binding signal,[4]; [16],0.00115 ± 4.1e-05
AVTKAQKKDGKKR [H2B 17-29 A V T Kac A Q K K D G K Kac R],peptide microarray binding signal,"[1]; peptide modifications: H2BK20ac H2BK28ac, binder concentration: 50 nM",0.00245 ± 3.9e-05
same,peptide microarray binding signal,"[1]; peptide modifications: H2BK20ac H2BK28ac, binder concentration: 500 nM",0.00848 ± 0.00061
same,peptide microarray binding signal,"[2]; peptide modifications: H2BK20ac H2BK28ac, binder concentration: 10 nM",0.00328 ± 6.2e-05
same,peptide microarray binding signal,"[2]; peptide modifications: H2BK20ac H2BK28ac, binder concentration: 100 nM",0.00446 ± 0.00022
same,peptide microarray binding signal,[3]; [17],0.00126 ± 0.00023
same,peptide microarray binding signal,[3]; [18],0.000799 ± 8.3e-06
same,peptide microarray binding signal,[4]; [17],0.000393 ± 7.7e-06
same,peptide microarray binding signal,[4]; [18],0.000461
AVTKAQKKDGKKR [H2B 17-29 A V T Kac A Q K K D G K K R],peptide microarray binding signal,"[1]; peptide modifications: H2BK20ac, binder concentration: 50 nM",0.00492 ± 0.0007
same,peptide microarray binding signal,"[1]; peptide modifications: H2BK20ac, binder concentration: 500 nM",0.00962 ± 0.0042
same,peptide microarray binding signal,"[2]; peptide modifications: H2BK20ac, binder concentration: 10 nM",0.00448 ± 0.00039
same,peptide microarray binding signal,"[2]; peptide modifications: H2BK20ac, binder concentration: 100 nM",0.00829 ± 0.0016
same,peptide microarray binding signal,[3]; [19],0.000378 ± 2.7e-05
same,peptide microarray binding signal,[3]; [20],0.0012 ± 4.3e-05
same,peptide microarray binding signal,[4]; [19],0.000483 ± 1.2e-05
same,peptide microarray binding signal,[4]; [20],0.000807 ± 2.5e-05
AVTKAQKKDGKKR [H2B 17-29 A V T K A Q K K D G K K R],peptide microarray binding signal,[1]; binder concentration: 50 nM,0.00972 ± 0.00026
same,peptide microarray binding signal,[1]; binder concentration: 500 nM,0.0111 ± 0.00017
same,peptide microarray binding signal,[2]; binder concentration: 10 nM,0.0152 ± 0.0002
same,peptide microarray binding signal,[2]; binder concentration: 100 nM,0.00666 ± 0.00025
same,peptide microarray binding signal,[3]; [21],0.0021 ± 7.2e-05
same,peptide microarray binding signal,[3]; [22],0.00428 ± 3.3e-05
same,peptide microarray binding signal,[4]; [21],0.00118 ± 1.6e-05
same,peptide microarray binding signal,[4]; [22],0.00421 ± 8.6e-05
AVTKAQKKDGKKR [H2B 17-29 A V T K A Q Kac Kac D G K Kac R],peptide microarray binding signal,"[1]; peptide modifications: H2BK23ac H2BK24ac H2BK28ac, binder concentration: 50 nM",0.0036 ± 3.9e-05
same,peptide microarray binding signal,"[1]; peptide modifications: H2BK23ac H2BK24ac H2BK28ac, binder concentration: 500 nM",0.00652 ± 0.00023
same,peptide microarray binding signal,"[2]; peptide modifications: H2BK23ac H2BK24ac H2BK28ac, binder concentration: 10 nM",0.00561 ± 8.2e-05
same,peptide microarray binding signal,"[2]; peptide modifications: H2BK23ac H2BK24ac H2BK28ac, binder concentration: 100 nM",0.00822 ± 0.00014
same,peptide microarray binding signal,[3]; [23],0.00143 ± 0.00012
same,peptide microarray binding signal,[3]; [24],0.00217 ± 0.00011
same,peptide microarray binding signal,[4]; [23],0.000544 ± 2.3e-05
same,peptide microarray binding signal,[4]; [24],0.00098 ± 1.7e-05
AVTKAQKKDGKKR [H2B 17-29 A V T Kac A Q Kac K D G Kac K R],peptide microarray binding signal,"[1]; peptide modifications: H2BK20ac H2BK23ac H2BK27ac, binder concentration: 50 nM",0.00646 ± 0.00075
same,peptide microarray binding signal,"[1]; peptide modifications: H2BK20ac H2BK23ac H2BK27ac, binder concentration: 500 nM",0.00214 ± 0.00028
same,peptide microarray binding signal,"[2]; peptide modifications: H2BK20ac H2BK23ac H2BK27ac, binder concentration: 10 nM",0.00585 ± 0.00024
same,peptide microarray binding signal,"[2]; peptide modifications: H2BK20ac H2BK23ac H2BK27ac, binder concentration: 100 nM",0.000992 ± 4.7e-05
same,peptide microarray binding signal,[3]; [25],0.000189 ± 5.4e-06
same,peptide microarray binding signal,[3]; [26],0.0016 ± 0.00014
same,peptide microarray binding signal,[4]; [25],0.000664 ± 5.2e-05
same,peptide microarray binding signal,[4]; [26],0.001211 ± 1.2e-05
AVTKAQKKDGKKR [H2B 17-29 A V T Kac A Q Kac K D G K K R],peptide microarray binding signal,[1]; [5],0.00492 ± 0.00049
same,peptide microarray binding signal,[1]; [6],0.002 ± 0.0004
same,peptide microarray binding signal,[2]; [7],0.00477 ± 0.00013
same,peptide microarray binding signal,[2]; [8],0.00333 ± 0.00048
same,peptide microarray binding signal,[3]; [9],0.000321 ± 3.2e-05
same,peptide microarray binding signal,[3]; [10],0.00097 ± 7e-05
same,peptide microarray binding signal,[4]; [9],0.000408 ± 6.9e-06
same,peptide microarray binding signal,[4]; [10],0.000634 ± 1.2e-05
